{"source": "PubChem BioAssay (NCATS)", "note": "Records with an inconclusive call do not appear. Entries that show only a call come without a potency. The source made the active and inactive calls. Calls come from the whole dose curve; as a rule, active = well fitted activation curve with a large enough effect; inconclusive = small, poorly fitted or top-dose-only effect; inactive = flat fitted curve, though single readings scatter. Numbered stars: 1 amine (or outer) side, 2 acyl side, 3 side chain; on linkers, the order of the positions; unused ones are H or OH. Bridge positions count the residues as written; N and C are the ends. Square brackets hold non-standard residues; d marks the D form. Peptide text beside a SMILES is read from it. ξ: configuration not given here. Phe(3R-OH) = O=C([C@@H](N[*:1])[C@H](O[*:3])c1ccccc1)[*:2]; NMeTrp(4-OMe) = CN[C@@H](Cc1c[nH]c2cccc(OC)c12)C(=O)O; ξThr(3R)(O-yl) = C[C@@H](O[*:3])C(N[*:1])C(=O)[*:2]; NMeThr(3ξ) = CN[C@H](C(=O)O)C(C)O; NMeL = CN[C@@H](CC(C)C)C(=O)O; NMeV = CN[C@H](C(=O)O)C(C)C; ξIle = CC[C@H](C)C(N)C(=O)O; ξV = CC(C)C(N)C(=O)O", "data": [{"assay": "HEK293 18hr Apoptosis Induction qHTS against the NCATS CANVASS Library (AID 1347357); note: potency is the fitted concentration of half-maximal effect", "conditions": "HEK293 caspase-3/7 Caspase-Glo luminescence; series mostly up to 46.1 µM", "from_the_text": "Natural products and their derivatives continue to be wellsprings of nascent therapeutic potential. However, many laboratories have limited resources for biological evaluation, leaving their previously isolated or synthesized compounds largely or completely untested. To address this issue, the Canvass library of natural products was assembled (https://tripod.nih.gov/canvass), in collaboration with academic and industry researchers, for quantitative high-throughput screening (qHTS) across a diverse set of cell-based and biochemical assays. The pure (>85% purity by liquid chromatography/mass spectrometry [LC/MS]) Canvass library of 346 natural products were submitted by 45 academic laboratories and companies around the world. We collected pure natural products to circumvent deconvolution and structure elucidation due to time and resource limitations. The library was formatted into 1536-well plates and evaluated in 50 qHTS (in an 11-pnt concentration series) bioassays with broad scope of disease-relevant mechanisms. The resulting data set from 50 different assays was then systematically analyzed to identify overall trends and specific natural products with interesting biological activities. Reported herein are the results of each individual qHTS and their corresponding assay protocol. The Caspase-Glo (R) (Promega) is a homogeneous, luminescent assay that measures caspase activity. The detection substrate contains tetrapeptide sequence DEVD in an \"add-mix-measure\" format. The reagent generates a luminescent signal produced by a thermostable luciferase. The luminescence is proportional to the amount of caspase activity in the assay reaction. National Center for Advancing Translational Sciences (NCATS), Rockville, MD National Institute of Health (NIH), Bethesda, Maryland\nCancer Cell Apoptosis Assay 1. In a 1536 well, white solid bottom tissue culture plates (Corning 7494), HEK293 cancer cells in DMEM + 10% FBS + 1% P/S media were dispensed in each well at a final concentration of 500 cells / well (5uL volume) using the Multidrop Combi (Thermo Fisher Scientific) dispenser. 2. Compounds were pin transferred (~23nL volume) via Wako Pin-tool (Wako Automation, Richmond VA) equipped with a 1536 pin head. The assay plates were treated with compounds in a concentration series with a final concentration range of 0.17nM to 103uM. 3. Doxorubicin was used as a control in a 16pnt titration (1mM; 1:2 dilution; 16-points; n = 2; column 3, rows 1 - 32) and was pin transferred via Wako Pin-tool equipped with a 1536 pin head. The final concentration range of doxorubicin is 0.1nM - 4uM. 4. The assay plates were incubated for 18 hours at 37 degrees C/5% CO2/95% Rh. 5. 3uL Caspase-Glo 3/7 (R) (Promega) detection reagent was then added to the assay plates (columns 2 - 48, rows 1 - 32) and incubated at room temperature, covered from light, for 15 min. 6. Luminescence signal was acquired via the ViewLux plate reader (PerkinElmer) using a clear filter, 20 second exposure and 2x binning settings.", "values": [{"compound": "C1=C2CCCN[C@@H]2[C@@H]2CCN3CCCC[C@@H]3[C@H](C1)C2", "Potency": "inactive"}, {"compound": "CC1C(=O)C23CCC1C[C@@]21O[C@H]2C(C)(C)C=CC(=O)[C@@]23COC1=O", "note": "(stereo not given in full)", "Potency": "inactive"}, {"compound": "COc1ccc([C@@H]2c3cc(OC)c(OC)cc3C(=O)[C@H](C)C2C)cc1OC", "note": "(stereo not given in full)", "caspase activation": "3.8% [at 9.19 µM] (inactive)"}, {"compound": "CC(=O)O[C@@H]1C=C2C(=O)OC[C@]2(O)[C@@]2(C)CCCC(C)(C)[C@H]12", "Potency": "26.4 µM (active)"}, {"compound": "CC1=CC[C@@]2(C[C@@H]1O)[C@@H](C(=O)O)CC[C@H]2C(C)C", "Potency": "inactive"}, {"compound": "C=C1C[C@@]23C=CC(=O)[C@@](C)(CCC(=O)Nc4c(O)ccc(C(=O)O)c4O)C2C[C@@H]1CC3", "note": "(stereo not given in full)", "Potency": "inactive"}, {"compound": "CC[C@@H]1C[C@@]2(CC)OC(=O)[C@@]3(CC)OC(=O)[C@@H]1[C@@H]23", "Potency": "inactive"}, {"compound": "O=C(O)CC1OCc2c(O)cccc21", "note": "(stereo not given)", "Potency": "inactive"}, {"compound": "O=C1CC(c2cc(O)cc(O)c2)Oc2cc(O)ccc21", "note": "(stereo not given)", "Potency": "inactive"}, {"compound": "CN1CC[C@]2(c3cccc4c3N[C@@H]3N(C)CC[C@]43[C@@]34CCN(C)[C@@H]3Nc3c([C@]56CCN(C)[C@H]5Nc5ccccc56)cccc34)c3ccccc3N[C@H]12", "Potency": "inactive"}, {"compound": "CC(C)(Br)[C@@H](Cl)C[C@H](Br)[C@](C)(Cl)/C=C/Br", "Potency": "inactive"}, {"compound": "C=C(C)C(=O)O[C@H]1C[C@H](C)[C@@H](OC(C)=O)CC[C@@]2(C)O[C@@H]2[C@H]2OC(=O)C(COC(C)=O)=C12", "Potency": "9.35 µM (active)"}, {"compound": "CC[C@H](C)C(NC(=O)[C@@H](NC)C(C)C)C(=O)NC1C(=O)N(C)[C@@H](C(C)O)C(=O)N[C@@H](C(C)C)C(=O)N(C)[C@@H](CC(C)C)C(=O)NC(C(C)C)C(=O)N(C)[C@@H](C(C)C)C(=O)N(C)[C@@H](Cc2c[nH]c3cccc(OC)c23)C(=O)N[C@@H](C(C)C)C(=O)N[C@@H]([C@H](O)c2ccccc2)C(=O)N[C@@H](C(C)C)C(=O)O[C@@H]1C", "note": "(stereo partly drawn) (H-[NMeV][ξIle][ξThr(3R)(O-yl)][NMeThr(3ξ)]V[NMeL][ξV][NMeV][NMeTrp(4-OMe)]V[Phe(3R-OH)]V; ester 3-C)", "Potency": "inactive"}, {"compound": "C=C[C@]1(C)CC[C@@H]([C@H](C)C(=O)/C=C/C(C)C)O1", "Potency": "inactive"}, {"compound": "COC1C(O)C(OC(N)=O)C(Oc2ccc3c(O)c(NC(=O)c4ccc(O)c(CC=C(C)C)c4)c(=O)oc3c2C)OC1(C)C", "note": "(stereo not given)", "Potency": "inactive"}, {"compound": "C=C(NC(=O)c1csc(-c2nc3c(cc2O)-c2nc(cs2)C(=O)NC(C(C)O)C(=O)N/C(=C(\\C)O)c2nc(cs2)C(=O)NC2c4nc(cs4)C(=O)NC(COC(=O)c4c5c6c(cccc6n4O)COC(=O)[C@@H](OC4C[C@](C)(O)[C@H](N(C)C)[C@H](C)O4)C2OC5)c2nc-3cs2)n1)C(N)=O", "note": "(stereo not given in full)", "Potency": "inactive"}, {"compound": "CC1(C)[C@H](Br)CC[C@]23C[C@]4(C)C(=O)CC12C[C@H]34", "Potency": "inactive"}, {"compound": "C/C1=C\\CC(=O)/C=C/C=C\\c2csc(n2)[C@@H](C)NC(=O)C[C@@](S)([C@@H](C)C(=O)O)CC1", "Potency": "inactive"}, {"compound": "C[C@@]12CCC[C@@](C)(C(=O)O)[C@H]1C[C@@H](O)[C@]13C[C@H]4C[C@H](O[C@@]4(C)C1)[C@@H]23", "Potency": "inactive"}, {"compound": "C/C=C/C=C/C1(O)C2C=C3C(=O)CC45C(=O)C(O)=C(C)C(=O)C4C1C1(C(=O)C(O)=C(C)C(=O)C351)C2C", "note": "(stereo not given)", "Potency": "inactive"}, {"compound": "C=C(C)CC[C@H](Cc1c(O)cc(O)c2c1O[C@H](c1ccc(O)cc1O)CC2=O)C(=C)C", "Potency": "inactive"}, {"compound": "OCc1ccc2ocnc2c1", "Potency": "inactive"}, {"compound": "C/C(=C\\[C@H](C)C(=O)CCCC1CC(=O)NC(=O)C1)C(O)[C@@H](C)[C@H](O)C/C=C/CC/C=C/C(=O)O", "note": "(stereo not given in full)", "Potency": "inactive"}, {"compound": "CN1CCc2cc3c(c4c2[C@H]1[C@@H](O)c1ccccc1-4)OCO3", "Potency": "inactive"}, {"compound": "C[C@@]12C[C@@H](C[C@H]3C(=O)O[C@@H](c4ccoc4)[C@H](OC(=O)c4ccccc4)[C@@H]31)OC2=O", "Potency": "inactive"}, {"compound": "Oc1ccc(C2c3c(O)cc(O)cc3[C@@H]3C(c4ccc(O)cc4)c4c(O)cc(O)cc4[C@H]23)cc1", "note": "(stereo not given in full)", "Potency": "inactive"}, {"compound": "C[C@@H]1C(=O)[C@]23CC[C@H]1C[C@]21O[C@H]2C(C)(C)C=CC(=O)[C@@]23COC1=O", "Potency": "inactive"}, {"compound": "C=C1C[C@@]23C=CC(=O)[C@@](C)(CCCC(C)C(=O)O)[C@@H]2C[C@@H]1CC3", "note": "(stereo not given in full)", "Potency": "inactive"}, {"compound": "C=C1C[C@@]23C=CC(=O)[C@@](C)(CCC(=O)Nc4c(O)ccc(C(=O)O)c4O)C2C[C@@H]1C(O)C3", "note": "(stereo not given in full)", "Potency": "inactive"}, {"compound": "C=C1C(=O)C[C@H]2C[C@@H]1[C@]2(C)CCC=C(C)C", "Potency": "inactive"}, {"compound": "C=C[C@@]1(C)CC[C@@H]([C@H](C)C(=O)/C=C/C(C)C)O1", "Potency": "inactive"}, {"compound": "C/C=C1/CC[C@@H]2c3[nH]c4ccccc4c3CCN2C1", "Potency": "inactive"}, {"compound": "C[C@@H](O)[C@H]1OC(=O)C=C2[C@]3(C)[C@H]4[C@H](OC(=O)[C@@]4(C)[C@@H](O)[C@H]4O[C@H]43)[C@H]3O[C@@]231", "Potency": "inactive"}, {"compound": "CC(O)/C=C/C1(O)C(C)(C)CC(O)CC1(C)O", "note": "(stereo not given)", "Potency": "inactive"}, {"compound": "CN1C(=O)C2C(N=CN2C)N(C)C1=O", "note": "(stereo not given)", "Potency": "inactive"}, {"compound": "CCCCCCCCCCCCCCC[C@H](O)C[C@@H](O)C[C@@H](O)C[C@@H](O)C[C@@H](O)C[C@H]1CC=CC(=O)O1", "Potency": "16.6 µM (active)"}, {"compound": "O=Cc1ccc2n1C[C@@]1(C[C@H](O)[C@@H](CO)O1)OC2", "Potency": "inactive"}, {"compound": "C[C@@H]1C(=O)[C@]23CC[C@H]1C[C@]21O[C@H]2C(C)(C)C=CC(=O)[C@]23COC1=O", "Potency": "inactive"}, {"compound": "CCCCCCCCCCCCCCCC(=O)OC/C=C(\\C)CCCC(C)CC(C)C(C)C", "note": "(stereo not given)", "Potency": "inactive"}, {"compound": "CO[C@H]1/C=C/CC[C@@H](S[C@@H]2O[C@H](CO)[C@@H](O)[C@H](O)[C@H]2O)CC(=O)O[C@@H](/C(C)=C/[C@H](C)C(=O)CCCC2CC(=O)NC(=O)C2)[C@@H](C)[C@@H]1O", "Potency": "inactive"}]}]}
